Cy5 interf NS3h = counter-screen for HCV NS3 helicase inhibitors: fluorescence interference; Cy5-dT15 DNA with NS3h; actives lie on both sides; signal over control mean, under 1 quenches; fluorescence interference ratio at 100 µM; 6% of 16,000 active; AID 720488;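 active = compound fluorescence over control fluorescence at most 0.8, a quencher, or at least a set upper limit, an enhancer; inactive = ratio between 0.8 and the set upper limit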
HCV NS3h FP = hepatitis C NS3 helicase inhibition, primary screen | 1.6% of 16,000 active | NS3h Cy5-dT15 DNA binding, fluorescence polarization | AID 687043 | inhibition, % at 100 µM;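 active = inhibition above the average over every tested compound plus 3 SD, cut at about 40% in these data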
* = called active by the depositor. A selection: hits, their analogues and other compounds. The true share with any hit is near 7.6%.

SMILES | Cy5 interf NS3h | HCV NS3h FP
Cc1ccc(-c2ccc(C=C3C(=O)N(C)C(=O)N(C)C3=O)o2)cc1[N+](=O)[O-] | 1.1 | 2
O=C(O)CCCc1nc2ccccc2s1 | 1 | -5
CCOc1ccc(Nc2cc(C)nc3ccc(OC)cc23)cc1 | 0.99 | 7
COc1ccccc1-n1cnc2cc(Nc3nnc(C)c4ccccc34)ccc21 | 0.93 | -2
O=C(Nc1ccc(Cl)cc1Cl)c1ccccc1F | 1.1 | 2
COc1cc(NC(=O)c2ccccc2Cl)cc(OC)c1 | 1 | 10
Cc1cc(C(=O)N2CCN(C)CC2)ccc1[N+](=O)[O-] | 0.85 | -8
Cc1ccc(C2CC(C(F)(F)F)n3ncc(C(=O)NCCN4CCOCC4)c3N2)cc1 (stereo not given) | 0.77* | 9
O=C(Nc1ccccc1C(=O)Nc1ccccn1)c1ccco1 | 1.1 | 42*
CCOc1c(Br)cc(/C=C(\C#N)c2nn(-c3ccccc3)c(N)c2C#N)cc1OC | 0.98 | 4
O=C1c2ccccc2S(=O)(=O)N1c1c(F)c(F)c(C(F)(F)F)c(F)c1F | 1.1 | -3
CCOC(=O)C1=C(C)N=c2s/c(=C\c3cccs3)c(=O)n2C1c1ccc(SC)cc1 (stereo not given) | 0.91 | 14
COc1cccc(NC(=O)COc2ccc(C)cc2C)c1 | 0.78* | 13
O=C(c1ccc(Cl)cc1)N1CCN=C1c1ccccc1 | 0.64* | 2
CCC1=NN2C(=N)/C(=C/c3ccc(-c4ccccc4C(=O)OC)o3)C(=O)N=C2S1 | 0.95 | 3
Cc1ccccc1NC(=O)c1ccc(OCC(C)C)cc1 | 0.76* | 12
COc1ccc(NC(=O)c2c(N)sc3c2CCCC3)cc1 | 0.98 | 4
CCCCCCN1C(=O)C(O)=C(C(C)=O)C1c1ccc(OC)c(OC)c1 (stereo not given) | 1.1 | -9
N#Cc1ccc(NC(=O)c2ccccc2)cc1 | 0.99 | 13
O=C(Cc1ccc(F)cc1)NCC1CCCO1 (stereo not given) | 0.75* | 4
CN1C(=O)/C(=C/c2ccccc2F)SC1=S | 0.97 | 10
N#C/C(=C\c1ccc(-c2ccccc2Cl)o1)C(=O)Nc1cccc2ncccc12 | 0.95 | 2
COc1cc(NC(=O)c2cccnc2)ccc1NC(=O)c1cc2ccccc2o1 | 1.1 | 4
Cc1nn(-c2ccccc2)c(C)c1CC(=O)N(c1ccccc1)c1ccccc1 | 0.92 | 7
O=[N+]([O-])c1ccc(N2CCN(S(=O)(=O)c3ccccc3)CC2)cc1Sc1cccc2cccnc12 | 0.97 | 14
SMILES | Cy5 interf NS3h | HCV NS3h FP
COc1cc(/C=N\Nc2ccnc3cc(Cl)ccc23)ccc1O | 0.34* | -29
Cc1ccc(N=C2NC(=O)/C(=C\c3cccc(Br)c3)S2)cc1C | 0.79* | 0
C(=N/n1cnnc1)/c1cc2ccccc2[nH]1 | 0.74* | 23
COc1ccc(-n2nc3cc(C)c(NC(=O)COc4ccc(Br)cc4)cc3n2)cc1 | 1.1 | 13
O=C(Nc1ccc2oc(-c3ccncc3)nc2c1)c1ccccn1 | 1.2* | 33
COc1ccccc1C1CC(c2c(-c3ccccc3)c3cc(Cl)ccc3[nH]c2=O)=NN1C(=O)CCC(=O)O (stereo not given) | 1.1 | 18
Nc1nnnn1/N=C\c1ccc(OCc2ccccc2)cc1 | 1.1 | -5
COc1cc(C(c2c(C)[nH]c3ccccc23)c2c(C)[nH]c3ccccc23)ccc1O | 0.86 | 7
COC(=O)c1ccccc1NC(=O)COc1ccc(C)c(C)c1 | 0.63* | 6
COc1ccc(S(=O)(=O)Nc2cc([N+](=O)[O-])ccc2OC)cc1 | 1.1 | 9
COc1ccc(CC(=O)Nc2sc3c(c2C(=O)Nc2ccccc2C)CCCCC3)cc1 | 1.1 | 0
CCOC(=O)/C(C#N)=C/c1ccc(OC)cc1OC | 0.98 | -9
C=CCOc1c(Br)cc(C2C3=C(CC(C)(C)CC3=O)OC3=C2C(=O)CC(C)(C)C3)cc1OCC | 0.93 | 25
Cn1c(=O)c2c(nc(Oc3ccccc3)n2C)n(C)c1=O | 0.99 | -14
O=C(N1CCSCC1)C(F)(F)C(F)(F)C(F)(F)C(F)(F)F | 0.8* | 12
COc1cc(NC(=O)c2cc3nc(-c4ccc5c(c4)OCO5)cc(C(F)(F)F)n3n2)c(OC)cc1Cl | 1.1 | 10
O=C(Cc1ccc(F)cc1)NCc1ccccc1 | 0.59* | 3
C=CCn1c(SCC(=O)O)nnc1-c1ccc(OC)cc1 | 1 | -4
COc1ccc(NC(=O)c2ccc(C)c([N+](=O)[O-])c2)cc1 | 0.74* | 13
COc1cccc(OCCOc2cccc(/C=C3/SC(=S)NC3=O)c2)c1 | 0.92 | 20
O=C1c2cccnc2C(=O)N1c1ccc(Oc2ccc(N3C(=O)c4cccnc4C3=O)cc2)cc1 | 0.68* | 19
COc1cc2c(cc1OC)C1(CCOCC1)CN(C)C2 | 1.1 | 5
CCc1ccccc1N1C(=O)/C(=C/c2cc(C)n(-c3cccnc3)c2C)C(=O)NC1=S | 1.2* | 6
COC(=O)c1cc(NC(=O)c2cccc(OCc3ccccc3)c2)cc(C(=O)OC)c1 | 1.2* | 3
CCCNC(=O)c1cc(OC)c(OC)cc1[N+](=O)[O-] | 0.79* | 10
SMILES | Cy5 interf NS3h | HCV NS3h FP
COc1ccccc1C(=O)Nc1cc(C)cc(C)c1 | 0.68* | 15
O=C1NC(=S)NC(=O)C1=Cc1ccccc1OCc1ccccc1Cl | 0.97 | 27
O=C(O)/C=C/c1cccc(NS(=O)(=O)c2ccccc2)c1 | 1.1 | 1
NC1=NC(=O)/C(=C\c2ccccc2Cl)S1 | 1.1 | 8
COC(=O)c1c(NC(=O)/C=C\C(=O)O)sc(C)c1C | 1.2 | -2
CCOC(=O)C1=C(C)N=c2s/c(=C\c3cc4c(cc3Cl)OCO4)c(=O)n2C1c1cccc(OC)c1 (stereo not given) | 1.1 | 10
CCOc1cc(/C=C2\SC(=S)N(C(C)C)C2=O)ccc1O | 0.89 | 14
CC1=NN(c2ccccc2)C(=O)/C1=C/c1cn(CCC#N)nc1-c1ccc(F)cc1 | 0.97 | 11
Cc1ccc(OCCNC(=O)CCc2ccccc2)cc1C | 1 | 15
COc1cccc(C(=O)N2CCN(Cc3ccccc3Cl)CC2)c1 | 0.95 | -3
O=C(Oc1cccc(C(=S)N2CCOCC2)c1)c1ccc([N+](=O)[O-])cc1 | 0.66* | 20
COc1cc(/C=C2/C(=O)ON=C2c2ccc(Cl)cc2)ccc1O | 0.94 | 6
COc1ccc(NC(=O)CN(c2cccc(Cl)c2)S(C)(=O)=O)cc1 | 1 | 5
COc1ccc(/C=C/C(=O)c2ccc(Cl)cc2)c(OC)c1 | 0.97 | 4
COc1ccc(CCN2C(=O)/C(=C/c3c(NCCCn4ccnc4)nc4c(C)cccn4c3=O)SC2=S)cc1OC | 0.89 | 7
CCCCCC12CCC(O)(CC1)C/C2=N\NS(=O)(=O)c1ccc(C)cc1 | 0.73* | 20
O=C(Nc1ccc(NC(=O)c2cccc(Br)c2)cc1)c1ccccc1 | 0.92 | 36
CCN1C(=O)/C(=C\c2ccc(-c3ccc(I)cc3)o2)SC1=S | 0.72* | 9
